Reference: PubChem BioAssay (EPA / NIEHS)
Calls of active or inactive are those of the source. Rule for the calls: active = hit-call score of the fitted dose curve at least 0.9, where 1 is the maximum; inactive = score below 0.9.

Assay: ATG_M_32_CIS: Attagene CIS-FACTORIAL HepG2 Assay for M32 Transcription Factor (Internal Marker) (AID 2282949);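 note: background control marker of the multiplexed CIS panel rather than a real target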
Details: HepG2 Attagene cis-factorial M32 reporter, mRNA; actives raise or lower the signal
Procedure: ATG_CIS is a cell-based, multiplexed-readout assay that uses HepG2, a human liver cell line, with measurements taken at 24 hours after chemical dosing in a 24-well plate.ATG_M_32_CIS is one of 52 assay component(s) measured or calculated from the ATG_CIS assay. It is designed to make measurements of mRNA induction, a form of inducible reporter, as detected with fluorescence intensity signals by Reverse transcription polymerase chain reaction (RT-PCR) and Capillary electrophoresis technology.Data from the assay component ATG_M_32_CIS was analyzed into 1 assay endpoint. This assay endpoint, ATG_M_32_CIS, was analyzed with bidirectional fitting relative to DMSO as the negative control and baseline of activity. Using a type of inducible reporter, measures of mRNA for gain or loss-of-signal activity can be used to understand the background control at the transcription factor-level as they relate to the gene . Furthermore, this assay endpoint can be referred to as a secondary readout, because this assay has produced multiple assay endpoints where this one serves a background control function. To generalize the intended target to other relatable targets, this assay endpoint is annotated to the background measurement intended target family, where the subfamily is internal marker.
Human liver HepG2 cells are transiently transfected with multiple reporter transcription units (MRTUs) in 6-well plates using FuGene 6 reagent (Roche; 3 ml FuGene/1 mg DNA). The MRTU constructs are regulated by a cis-regulating element (promoter). […] A major difference between the CIS and TRANS system is that in CIS activities of endogenous TFs are measured, whereas the TRANS assay evaluates changes in activities of exogenous, chimeric NR-Gal4 proteins. […] At the end of 24 hour incubation, total RNA was isolated using TriZol reagent (Invitrogen). The isolated RNA is then reverse-transcribed using oligo(dT) primer and Mo-MLV reverse transcriptase (Invitrogen) with DNAse I (Ambion) treatment for 30 min. The one-tenth of the produced cDNA was amplified by PCR using Taq DNA polymerase (Invitrogen) and two reporter sequence-specific primers. The PCR products were fluorescently labeled by primer extension with 6-arboxyfluorescein (6-FAM) 5'-labeled reporter sequence-specific primer (2 min at 95 C, 20 s at 68 C and 10 min at 72 C) and these products were digested with 5U of HpaI (New England Biolabs) for 2h at 37 C. The fragments were purified using Qiaquick PCR columns (Qiagen), analyzed on an ABI 3130xL genetic analyzer (Applied Biosystems) with peak positions identified by using a set of X-rhodamine (ROX)-labeled MapMarker1000 molecular weight standards (BioVentures). The raw capillary electrophoresis data was processed using Attagraph software (Attagene).

outcome, inactive:
Nc1ccc(N)c(Cl)c1
CCOC(=O)N1CCC(=C2c3ccc(Cl)cc3CCc3cccnc32)CC1
CC(=O)OCC(C)OC(C)=O (stereo not given)
C=CC(=O)OCCOC1C2CCC1C1CC=CC12 (stereo not given)
c1ccc(-c2ccccn2)nc1
O=S(=O)(O)c1cc(S(=O)(=O)O)c2ccc3c(S(=O)(=O)O)cc(S(=O)(=O)O)c4ccc1c2c43
CC[C@H]1OC(=O)[C@H](C)[C@@H](O[C@H]2C[C@@](C)(OC)[C@@H](O)[C@H](C)O2)[C@H](C)[C@@H](O[C@@H]2O[C@H](C)C[C@H](N(C)C)[C@H]2O)[C@](C)(O)C[C@@H](C)C(=NOCOCCOC)[C@H](C)[C@@H](O)[C@]1(C)O
CC1OC1C1CCC2(C)OC2C1 (stereo not given)
Cc1cc(C)c(C(=O)O)c(C)c1
O=c1[nH]nc(-c2ccc([N+](=O)[O-])o2)o1
CCOC(=O)[C@H](C)O
CC=CC(=O)N(CC)c1ccccc1C
CC(=O)OCC(=O)[C@@]12N=C(C)O[C@@H]1C[C@H]1[C@@H]3CCC4=CC(=O)C=C[C@]4(C)[C@H]3[C@@H](O)C[C@@]12C
CC(=O)c1ccc2c(c1)CCCC2
CC(=O)[C@@]1(O)CC[C@H]2[C@@H]3C[C@H](C)C4=CC(=O)C=C[C@]4(C)[C@@]3(F)[C@@H](O)C[C@@]21C
CC(=O)Oc1ccc(C)cc1
O=C(c1ccccc1)C1CCC1
C[C@]12C=CC(=O)C=C1CC[C@@H]1[C@@H]2[C@@H](O)C[C@@]2(C)[C@H]1CC[C@]2(O)C(=O)CO
O=[N+]([O-])C1(Br)COCOC1
Cc1cccc(N(C)C(=S)Oc2ccc3ccccc3c2)c1
COc1c2ccoc2cc2oc(=O)ccc12
COC(=O)/C=C\C(=O)O
Cc1ccc(C2OC[C@@H]3OC(c4ccc(C)cc4)O[C@H]([C@H](O)CO)[C@@H]3O2)cc1 (stereo not given in full)
C=C[Si](C)(C)O[Si](C)(C)C=C
CC1=CC[C@H](C(C)C)C=C1
c1ccc(CCCc2ccncc2)cc1
O=C1C(N(CO)C(=O)NCO)N(CO)C(=O)N1CO (stereo not given)
CC(C)c1ccc2cc(C(C)C)ccc2c1
C[Si](C)O[Si](C)(C)O[Si](C)(C)O[Si](C)C
CCCCCCCCCCCCCOP(=O)(O)O
Cc1cc(C)c(C)c(O)c1
CC=CC(F)(F)C(F)(F)C(F)(F)F
O=C1OC(=O)c2cc(Oc3ccc4c(c3)C(=O)OC4=O)ccc21
NC(=O)c1ccccc1O
CCCCCCOC(=O)C(C)CC (stereo not given)
CN(C)c1ccc(N=Nc2ccccc2C(=O)O)cc1
O=C(O)Cc1c(Cl)ccc(Cl)c1Cl
O=C1c2ccccc2C(=O)C1c1nc2ccccc2c(Br)c1O
C=C[Si](OC(C)=O)(OC(C)=O)OC(C)=O
Cc1cccc(C(=O)O)c1
